Assay results as given in PubChem BioAssay (Tox21).
“And” between values parts separate entries of the source, which are not always exact repeats. Equal entries are not always repeated. Inconclusive results are not listed. The source made the active and inactive calls. Calls come from the whole dose curve; as a rule, active = well fitted curve in the direction sought with a large enough effect in the repeat runs; inconclusive = weak or mixed curves; inactive = no such curve, though single readings can be large; an effect the other way counts as inactive or inconclusive.

What was measured:
[1] = Human pregnane X receptor (PXR) small molecule agonists, qHTS cell viability counter screen (AID 1346977); note: nearly all actives have a fitted effect of over 50% in size; note: potency is the fitted concentration of half-maximal effect
How it was run: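 Tox21 qHTS format; PXR-Luc HepG2, 2,000/well, charcoal-stripped FBS 5%. Cpd exposure 24hr. Read: CellTiter-Fluor fluorescence, multiplexed with luciferase.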

[2] = Caspase-3/7 induction in HepG2 cells by small molecules, qHTS assay (AID 1346978); note: nearly all actives have a fitted effect of over 15% in size; note: potency is the fitted concentration of half-maximal effect
How it was run: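 Caspase-3/7 induction was measured by Caspase-Glo 3/7 luminescence (30 min, room temperature) after a 17 hr compound exposure of wild-type HepG2 cells seeded at 2,000 per well and pre-incubated 5 hr.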

[3] = Caspase-3/7 induction in CHO-K1 cells by small molecules, qHTS cell viability counter screen (AID 1346979); note: nearly all actives have a fitted effect of over 35% in size; note: potency is the fitted concentration of half-maximal effect
How it was run: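 CellTiter-Fluor viability check, qHTS format: wild-type CHO-K1, 16hr compound treatment, 1hr reagent incubation, fluorescence read.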

[4] = Caspase-3/7 induction in CHO-K1 cells by small molecules, qHTS assay (AID 1346980); note: nearly all actives have a fitted effect of over 15% in size
How it was run: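 Luminescent Caspase-Glo 3/7 read (30min, room temperature) quantified apoptosis induction. Cells were wild-type CHO-K1, treated with compound for 17hr at 37 C and 5% CO2.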

[5] = Caspase-3/7 induction in HepG2 cells by small molecules, qHTS cell viability counter screen (AID 1346981); note: nearly all actives have a fitted effect of over 30% in size; note: potency is the fitted concentration of half-maximal effect
How it was run: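 Treatment of HepG2 cells with DMSO-delivered compounds ran 16 hr at 37 C following a 5-hr pre-incubation of 2,000 cells/well. CellTiter-Fluor fluorescence, read after 1 hr, served as the viability measure in a qHTS format.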

[6] = target: Nuclear receptor subfamily 1 group I member 2 (Homo sapiens) (UniProt O75469); test: Human pregnane X receptor (PXR) small molecule agonists, qHTS assay (AID 1346982); note: nearly all actives have a fitted effect of over 35% in size; note: potency is the fitted concentration of half-maximal effect
Chain of Nuclear receptor subfamily 1 group I member 2 (Homo sapiens) (O75469 whole entry, looked up): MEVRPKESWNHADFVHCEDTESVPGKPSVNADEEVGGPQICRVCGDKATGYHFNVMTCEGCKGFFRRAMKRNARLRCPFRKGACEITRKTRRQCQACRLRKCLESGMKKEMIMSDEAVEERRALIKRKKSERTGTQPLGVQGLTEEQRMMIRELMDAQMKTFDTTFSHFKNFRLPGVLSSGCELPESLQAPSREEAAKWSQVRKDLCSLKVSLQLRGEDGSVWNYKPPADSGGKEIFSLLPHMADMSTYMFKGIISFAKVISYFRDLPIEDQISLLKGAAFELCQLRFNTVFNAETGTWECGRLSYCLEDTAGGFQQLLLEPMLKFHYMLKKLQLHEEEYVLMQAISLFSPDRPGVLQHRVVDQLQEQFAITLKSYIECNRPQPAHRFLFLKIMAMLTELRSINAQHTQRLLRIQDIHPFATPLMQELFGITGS
How it was run: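 Stable HepG2 line reporting PXR-mediated CYP3A4 expression via luciferase. Treatment: 24 hr with compounds in DMSO at 37 C. Detection: ONE-Glo luminescence.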

[7] = target: Cytochrome P450 2D6 (Homo sapiens) (UniProt P10635); test: Cytochrome P450 Family 2 Subfamily D Member 6 (CYP2D6) small molecule antagonists: luciferase reporter qHTS assay (AID 1671196); note: nearly all actives have a fitted effect of over 50% in size; note: potency is the fitted concentration of half-maximal effect
Chain of Cytochrome P450 2D6 (Homo sapiens) (P10635 whole entry, looked up): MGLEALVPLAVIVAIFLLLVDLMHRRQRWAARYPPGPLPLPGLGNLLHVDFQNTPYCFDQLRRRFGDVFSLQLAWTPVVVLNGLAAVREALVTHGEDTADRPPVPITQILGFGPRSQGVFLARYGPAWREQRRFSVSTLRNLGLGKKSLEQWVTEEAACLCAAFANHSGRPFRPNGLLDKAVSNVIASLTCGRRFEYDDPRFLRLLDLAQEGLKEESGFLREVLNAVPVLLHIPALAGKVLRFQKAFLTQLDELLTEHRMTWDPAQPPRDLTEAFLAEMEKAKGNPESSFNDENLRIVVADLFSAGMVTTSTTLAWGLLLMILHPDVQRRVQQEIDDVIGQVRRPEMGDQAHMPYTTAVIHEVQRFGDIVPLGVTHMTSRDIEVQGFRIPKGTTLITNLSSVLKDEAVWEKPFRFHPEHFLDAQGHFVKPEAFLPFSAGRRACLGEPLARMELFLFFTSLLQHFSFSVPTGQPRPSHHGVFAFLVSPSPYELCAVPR
How it was run: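 Chemicals tested for interference with CYP2D6 activity; proluciferin substrate, NADPH regeneration, 1 h at room temperature, luminescent detection.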

[8] = target: Nuclear receptor subfamily 1 group I member 2 (Homo sapiens) (UniProt O75469); test: CYP3A4 induction through human pregnane X receptor (PXR) by small molecules, qHTS assay (AID 1346984); note: nearly all actives have a fitted effect of over 40% in size
How it was run: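 After 24 h at 37C with compound, DPX-2 cells (HepG2, co-transfected PXR response element and CYP3A4 promoter-luciferase) got 3uM final P450-Glo Luciferin-IPA for 3 h; One-Glo luminescence followed.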

[9] = target: Nuclear receptor subfamily 1 group I member 2 (Rattus norvegicus) (UniProt Q9R1A7); test: Rat pregnane X receptor (rPXR) activation by small molecules, qHTS assay (AID 1346983); conditions: rPXR luciferase reporter cells, One-Glo luminescence, 24 h; max activation: hits give high values; note: nearly all actives have a fitted effect of over 20% in size; note: potency is the fitted concentration of half-maximal effect
Chain of Nuclear receptor subfamily 1 group I member 2 (Rattus norvegicus) (Q9R1A7 whole entry, looked up): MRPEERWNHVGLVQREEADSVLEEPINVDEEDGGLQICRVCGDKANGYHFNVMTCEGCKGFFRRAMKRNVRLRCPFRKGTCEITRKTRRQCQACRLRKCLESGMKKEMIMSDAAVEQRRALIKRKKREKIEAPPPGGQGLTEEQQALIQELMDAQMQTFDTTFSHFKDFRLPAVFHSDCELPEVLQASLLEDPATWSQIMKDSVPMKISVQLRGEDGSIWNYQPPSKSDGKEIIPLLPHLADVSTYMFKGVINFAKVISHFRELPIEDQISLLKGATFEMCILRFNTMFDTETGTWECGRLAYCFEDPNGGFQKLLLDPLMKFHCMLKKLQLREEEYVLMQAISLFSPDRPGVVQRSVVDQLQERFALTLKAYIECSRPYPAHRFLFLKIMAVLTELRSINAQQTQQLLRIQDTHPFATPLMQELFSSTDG
How it was run: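 Luminescent readout (One-Glo luciferase, 30 min room temperature) followed 24 hr compound treatment at 37 C of rPXR cells plated 2,000 per well and preincubated 5hr; qHTS format with compounds delivered in DMSO.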

[10] = target: Nuclear receptor subfamily 1 group I member 2 (Homo sapiens) (UniProt O75469); test: Human pregnane X receptor (PXR) activation by small molecules, qHTS assay (AID 1346985); note: nearly all actives have a fitted effect of over 40% in size; note: potency is the fitted concentration of half-maximal effect
How it was run: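 DPX-2 cells (HepG2 co-transfected with a PXR response element and a CYP3A4-promoter luciferase construct) were seeded at 2,000 per well, rested 5 hr at 37C, then exposed to DMSO-dissolved compounds for 24 hr. Activation was read as luciferase luminescence.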
% is set by controls: 0 for no effect and ±100 for the full control effect.

CCN(Cc1cccnc1)C(=O)c1cccc(Cl)c1[C@]1(C)C(=O)N(Cc2ccc(OC)cc2OC)c2ccc(Cl)cc21
inactive: Potency [2] | Potency [4]
active: Potency [1] 25.5 µM | Potency [3] 20.3 µM | Potency [5] 45.4 µM | Potency [6] 20.3 µM | Potency [7] 18.7 µM

On1ccccc1=S
active: Potency [1] 0.762 µM | Potency [2] 1.71 µM | Potency [3] 0.428 µM | Potency [5] 15.2 µM
inactive: Potency [4]

Cc1cc(O)c(Cl)c(C)c1Cl
inactive: Potency [1] | Potency [2] | Potency [3] | Potency [4] | Potency [5] | Potency [6]

COc1cccc2c1C(=O)c1c(O)c3c(c(O)c1C2=O)C[C@@](O)(C(=O)CO)C[C@@H]3O[C@H]1C[C@H](N)[C@H](O[C@@H]2CCCCO2)[C@H](C)O1
inactive: Potency [4] | Potency [6] | Potency [8]
active: Potency [1] 1.68 µM | Potency [2] 2.37 µM | Potency [3] 6.68 µM | Potency [5] 8.41 µM

O=C1c2c(O)ccc(Nc3ccc(CCO)cc3)c2C(=O)c2c([N+](=O)[O-])ccc(O)c21
active: Potency [1] 43.3 µM | Potency [3] 54.5 µM | Potency [5] 54.5 µM
inactive: Potency [2] | Potency [4]

Clc1ccccc1C(c1ccccc1)(c1ccccc1)n1ccnc1
inactive: Potency [2] | Potency [4] | Potency [8]
active: Potency [1] 17.2 µM | Potency [3] 8.63 µM and 7.5 µM | Potency [5] 48.6 µM | Potency [6] 770 nM and 11.9 µM | Potency [9] 3.98 µM | Potency [10] 3.98 µM

CCN(C(=O)N(CC)c1ccccc1)c1ccccc1
active: Potency [6] 30.6 µM
inactive: Potency [1] | Potency [2] | Potency [3] | Potency [4] | Potency [5]

O=C1CCCCCN1SSN1CCCCCC1=O
active: Potency [3] 54.5 µM
inactive: Potency [1] | Potency [2] | Potency [4] | Potency [5]

O=[N+]([O-])c1ccccc1Nc1ccccc1
active: Potency [6] 48.3 µM
inactive: Potency [1] | Potency [2] | Potency [3] | Potency [4] | Potency [5]

O=[N+]([O-])c1cc(Cl)c(Cl)c(Cl)c1Cl
active: Potency [3] 60.9 µM | Potency [6] 60.9 µM
inactive: Potency [1] | Potency [2] | Potency [4] | Potency [5]

[O-][n+]1ccccc1SSc1cccc[n+]1[O-]
inactive: caspase-3/7 activation [4] -5.93% [at 19 µM] | activation [6] -49.4% [at 19 µM] | max activation [9] -9.36% | Potency [8]
active: Potency [1] 0.184 µM | Potency [2] 0.291 µM | Potency [3] 0.073 µM | Potency [5] 4.11 µM | Potency [10] 11.2 µM | Potency [7] 2.13 µM

CC(C)(C)C(=O)OCOC(=O)C1N2C(=O)CC2S(=O)(=O)C1(C)C (stereo not drawn)
inactive: Potency [1] | Potency [2] | Potency [3] | Potency [4] | Potency [5] | Potency [6] | Potency [7]

Oc1cc2ccccc2c2ccccc12
inactive: Potency [2] | Potency [4] | Potency [6]
active: Potency [1] 13.7 µM | Potency [3] 15.4 µM | Potency [5] 13.7 µM

NC(=O)NS(=O)(=O)c1ccc(N)cc1
inactive: Potency [1] | Potency [2] | Potency [3] | Potency [4] | Potency [5] | Potency [6] | max activation [9] -4.58% | Potency [8] | Potency [10] | Potency [7]

[Cl][Au]([Cl])[Cl]
inactive: Potency [2] | Potency [4]
active: Potency [1] 13.7 µM | Potency [3] 24.3 µM | Potency [5] 68.6 µM

COC(=O)C1=C(C)NC(C)=C(C(=O)OCC(C)C)C1c1ccccc1[N+](=O)[O-] (stereo not drawn)
inactive: Potency [2] | Potency [4]
active: Potency [1] 61.1 µM | Potency [3] 61.1 µM and 29.8 µM | Potency [5] 54.5 µM

CCCCN1CCCC[C@H]1C(=O)Nc1c(C)cccc1C
active: Potency [7] 0.617 µM
inactive: Potency [1] | Potency [2] | Potency [3] | Potency [4]

O=C(Nc1cccc(Cl)c1)OCC#CCCl
inactive: Potency [2] | Potency [4]
active: Potency [1] 54.5 µM | Potency [3] 30.6 µM | Potency [6] 13.7 µM | Potency [7] 39.9 µM

CSc1ccc(C(=O)c2[nH]c(=O)[nH]c2C)cc1
inactive: Potency [1] | Potency [2] | Potency [3] | Potency [4] | Potency [6] | Potency [7]

Cc1cc(N)c(S(=O)(=O)O)cc1Cl
inactive: Potency [1] | Potency [2] | Potency [3] | Potency [4] | Potency [5] | Potency [6] | Potency [7]

OC1(c2ccc(Cl)c(C(F)(F)F)c2)CCN(CCCC(c2ccc(F)cc2)c2ccc(F)cc2)CC1
inactive: Potency [6]
active: Potency [1] 10.6 µM | Potency [2] 13.3 µM | Potency [3] 13.3 µM | Potency [5] 18.8 µM

CS(=O)(=O)CCNCc1ccc(-c2ccc3ncnc(Nc4ccc(OCc5cccc(F)c5)c(Cl)c4)c3c2)o1
active: Potency [1] 26.6 µM | Potency [2] 33.5 µM | Potency [3] 23.7 µM | Potency [5] 29.8 µM
